Screening data (PubChem BioAssay)
Sampled rows, rich in hits. Any-hit rate of the full collection: about 3.9%.
D1 agonist: Allosteric Agonists of the Human D1 Dopamine Receptor: qHTS; activation, % at 2 µM; HEK293 T-REx D1 cells, calcium flux, agonist mode; 1% of 360,000 active; in the data active means activation above about 30%
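Agonism was scored from calcium flux recorded over 180 s (1 read/s) after pintool compound addition, following a 10-cycle baseline. Cells were inducible force-coupled HEK293 TREx D1, plated overnight at 30 C and loaded with no-wash calcium dye.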
GALK inhibitor: qHTS Assay for Inhibitors of Human Galactokinase (GALK); Purified GALK, Kinase-Glo residual ATP luminescence; Potency, µM (titrated, usually from 57.5 µM), actives largely listed as inhibitors; 0.007% of 270,000 active; AID 1868, 2009
Target sequence (P51570 whole entry, looked up): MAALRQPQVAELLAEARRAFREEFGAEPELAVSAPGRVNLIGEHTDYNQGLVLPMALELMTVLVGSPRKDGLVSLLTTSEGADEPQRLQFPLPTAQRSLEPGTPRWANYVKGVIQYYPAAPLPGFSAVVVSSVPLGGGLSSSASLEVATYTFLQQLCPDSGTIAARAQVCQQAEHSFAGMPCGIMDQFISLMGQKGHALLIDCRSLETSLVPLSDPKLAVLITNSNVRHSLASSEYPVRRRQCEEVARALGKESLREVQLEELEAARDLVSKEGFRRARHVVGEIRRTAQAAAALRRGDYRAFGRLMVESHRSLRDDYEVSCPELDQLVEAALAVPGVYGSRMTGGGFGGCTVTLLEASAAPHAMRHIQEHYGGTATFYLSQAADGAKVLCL
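Galactose (100 uM) and ATP (35 uM) were turned over by 5 nM GALK for 1 h at RT. Kinase-Glo Plus then converted the remaining ATP into a luminescent signal.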
USP2a inh: qHTS Assay for Inhibitors of Ubiquitin-specific Protease USP2a Using CHOP2 as the Reporter | Ubiquitin carboxyl-terminal hydrolase 2 (Homo sapiens), O75604 | USP2 core, Ub-CHOP2 coupled fluorogenic reporter, 485/531 | 0.01% of 330,000 active | Potency, µM (titrated, usually from 38.3 µM), hits mostly inhibitors
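Cell-free coupled assay: 10nM USP2 core preincubated 30min RT with compound in Tris-HCl pH 8.0/CaCl2/CHAPS buffer, then 25nM Ub-CHOP2 and 25nM reporter substrate; fluorescence (Ex 485/Em 531) read after 60min RT, normalized to NEM inhibition, concentration-response curves fitted.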
D1 antagonist: Antagonist of Human D 1 Dopamine Receptor: qHTS. D(1A) dopamine receptor (Homo sapiens), P21728. HEK293 TREx D1 cells, calcium flux, dopamine EC80; active compounds read low. activity change, negative = inhibition, % at 10 µM. 3.2% of 360,000 active; in the data active means activity change below about -30%
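Inducible Hek293 Trex D1 cells (tetracycline, overnight, 30 C). Calcium dye 30–90 min RT. Antagonist mode: EC80 dopamine added after 180 s compound read.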
D1 PAM: Potentiators of Human D1 Dopamine Receptor: qHTS; D(1A) dopamine receptor (Homo sapiens), P21728; HEK293 TREx D1 cells, calcium flux, dopamine EC20 potentiation; potentiation, % at 10 µM; 0.036% of 360,000 active; AID 504651, 2011; in the data active means potentiation above about 30%
Eya2 phos inh: qHTS Assay for Inhibitors of the Phosphatase Activity of Eya2 | Protein phosphatase EYA2 (Homo sapiens), O00167 | recombinant Eya2, OMFP fluorescence dephosphorylation (OMFP is methylfluorescein phosphate) | 0.006% of 330,000 active | Potency, µM (highest dose often 76.9 µM), most hits filed as inhibitors | AID 488837, 2010
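Eya2 (0.2 uM) preincubated 10 min at ambient with compound, then OMFP substrate added at 50 uM; 10 min reaction in 50 mM HEPES pH 7.5, 50 mM NaCl, 5 uM MgCl2, 0.05% BSA, 1 mM DTT. Fluorescence read at Ex 485/Em 525 nm.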
Large screens that a line does not name were inactive. Unless noted, the call rests on the fitted dose curve; in most records, active means well fitted inhibition curve with a large enough effect; inconclusive means small, poorly fitted or top-dose-only effect, or effect the other way; inactive means flat fitted curve, though single readings scatter.

CCOc1ccccc1NC(=O)COn1nnc2ccc(Cl)cc21	D1 agonist 30
CCCNC(=O)c1ccc2c(c1)N=C(CCC)c1ccccc1S2	none (no result: GALK inhibitor, USP2a inh, Eya2 phos inh)
CCS(=O)(=O)Nc1cc(-c2cn3ccc(C)cc3n2)ccc1C	none (no result: GALK inhibitor, USP2a inh, Eya2 phos inh)
O=C(Cc1cccc(C(F)(F)F)c1)NCC(=O)Nc1cc(Cl)ccc1Cl	D1 PAM 32.0
CCc1cc(=O)oc2cc(C)cc(OCC(=O)N3CCC(C(=O)NC(C)C)(c4ccccc4)CC3)c12	D1 antagonist -38
COCCN(C(=O)CSc1nnc(Nc2ccc(C)cc2)s1)c1c(N)n(CC(C)C)c(=O)[nH]c1=O	D1 PAM 36
CN(C)CCNC(=O)C1CCCNC1=O (configuration not stated)	none
COc1cc2c(cc1OC)[C@@H]1O[C@](c3ccsc3)(C2)Oc2cc(C)n(-c3ccccc3)c(=O)c21	none (no result: GALK inhibitor)
C=CCc1ccccc1OCC(O)CN1CCN(c2ccc(C)cc2)CC1 (configuration not stated)	D1 antagonist -50
Cc1ccc(C(=O)Nc2cccc(OCc3cc(=O)n4c5c(sc4n3)CCCC5)c2)cc1	none (no result: GALK inhibitor, USP2a inh, Eya2 phos inh)
CC1CN(C(=O)COc2ccc3ccccc3c2Br)CC(C)O1 (configuration not stated)	none
Cc1nc2sc(C(N)=O)c(N)c2c2c1CCCC2	D1 antagonist -30.1
O=C(Cc1cccc(C(F)(F)F)c1)NCc1cccc(Cl)c1	none
CC(C)Oc1cccc(C2CC(=O)Nc3cc4c(cc32)OCO4)c1 (configuration not stated)	D1 agonist 68, D1 antagonist -32 (no result: GALK inhibitor, USP2a inh, Eya2 phos inh)
CC(C)(C)OC(=O)Cc1nnc(C(C(=O)OCc2ccccc2)c2ccccc2)o1 (configuration not stated)	none (no result: GALK inhibitor, USP2a inh, Eya2 phos inh)
Cc1ccccc1NC(=O)Nc1cccs1	D1 antagonist -35.7
CCCOc1ccc2ccccc2c1/C=N/n1cnnc1	none
CCC(Sc1nc(C)cc(=O)[nH]1)C(=O)Nc1nc2c(s1)CCCC2 (configuration not stated)	none
Fc1ccc(C2=Nc3cccc4cccc(c34)N2)cc1	none
CC(=O)c1cc(F)c(N2CCN(C(=O)COc3ccc(F)cc3)CC2)cc1C	D1 antagonist -33
CN(CC(=O)NCc1ccc(Cl)cc1)S(=O)(=O)c1ccc2c(c1)c(=O)n(C)c(=O)n2C	D1 antagonist -44 (no result: GALK inhibitor, USP2a inh, Eya2 phos inh)
CC(CCc1ccccc1)NC(=O)c1cccc([N+](=O)[O-])c1 (configuration not stated)	none (no result: GALK inhibitor)
Cc1noc(C)c1COc1ccccc1C(=O)N(C)Cc1ccc(C(C)(C)C)cc1	D1 antagonist -36 (no result: GALK inhibitor)
Cc1c(C(=O)NCCc2ccc(Cl)cc2)sc2nc3n(c(=O)c12)CCCC3	D1 agonist 99 (no result: GALK inhibitor, USP2a inh, Eya2 phos inh)
CN(C)c1ccc(N=Cc2nc(-c3ccccc3)oc2OC(=O)c2cccc(Cl)c2)cc1	D1 antagonist -32
O=C(Nc1cccc(F)c1)NC1CC2CCCC(C1)N2C1CC1 (configuration not stated)	D1 antagonist -34
COc1ccc([N+](=O)[O-])cc1NC(=O)CCN1CCN(c2ccccc2OC)CC1	D1 antagonist -46.4 (no result: GALK inhibitor)
COc1ccccc1CN(C)S(=O)(=O)c1cccs1	none
CC1=C([N+](=O)[O-])C(c2ccccc2)NC(=O)N1 (configuration not stated)	D1 antagonist -33
COc1ccc2c(c1)c1c(c(=O)n(-c3cccc(C)c3)c(=O)n1CC(=O)NCc1ccc(C)cc1)n2C	none (no result: GALK inhibitor, USP2a inh, Eya2 phos inh)
O=C(NCC(c1cccnc1)N1CCc2ccccc2C1)C(=O)Nc1ccccc1 (configuration not stated)	none (no result: GALK inhibitor, USP2a inh, Eya2 phos inh)
CCCCCCc1cc2cc(-c3nnc(-c4cc(OC)c(OC)c(OC)c4)o3)c(=O)oc2cc1O	USP2a inh inconclusive
COc1ccccc1N1CCN(C(=O)c2nc(SC)ncc2Cl)CC1	none (no result: GALK inhibitor, USP2a inh, Eya2 phos inh)
CC(Oc1ccc(C(C)(C)C)cc1)c1ccnc2nc(/N=C/N(C)C)nn12 (configuration not stated)	D1 agonist 46
CC(C)Cn1nc(NC(=O)c2cccc(Cl)c2)c2cc3ccccc3nc21	none (no result: GALK inhibitor, USP2a inh, Eya2 phos inh)
COCCN(C(=O)c1cc(-c2ccncc2)nc2ccccc12)c1c(N)n(CC(C)C)c(=O)[nH]c1=O	none (no result: GALK inhibitor)
CC(=O)c1cccc(CN(C)CC2CCCN(CCc3ccccc3C)C2)c1 (configuration not stated)	D1 antagonist -66
Cc1ccc(C)c(NC(=O)CCN2CCN(c3ccccc3F)CC2)c1	D1 antagonist -37.6
Cc1ccc(C)c(Nc2nc3nonc3nc2Nc2cccc(C)c2C)c1	D1 antagonist -31 (no result: GALK inhibitor, USP2a inh, Eya2 phos inh)
O=C(Nc1ccccc1)N(Cc1cccs1)c1ccc(Cl)cc1	none (no result: GALK inhibitor, USP2a inh, Eya2 phos inh)
CCCCNC(=O)c1cc2n(n1)CCCN(Cc1ccc(C)cc1)C2=O	none (no result: GALK inhibitor, USP2a inh, Eya2 phos inh)
CC(C)(C)NC(=O)CN(C(=O)C1CSC(=O)C1)c1ccc2c(c1)OCCO2 (configuration not stated)	D1 antagonist -36
O=C(NCCc1csc(-c2ccccc2)n1)c1ccco1	D1 antagonist -30
COc1ccc(-n2cc(C(=O)NCc3ccc(Cl)cc3)c3ccccc3c2=O)cc1	none (no result: GALK inhibitor, USP2a inh, Eya2 phos inh)
COc1ccccc1/C=C/C=C1\Oc2c(ccc(O)c2CN(C)C)C1=O	D1 agonist 103, USP2a inh inconclusive, Eya2 phos inh inconclusive
COC(=O)Cn1c(C)c(/C=C/c2cc[n+](C)cc2)c2ccccc21	D1 agonist 56.7
COc1cccc(C(=O)Nc2ccc3nc(SCC(=O)N4CCc5ccccc54)sc3c2)c1	D1 antagonist -38.0 (no result: GALK inhibitor, USP2a inh, Eya2 phos inh)
Cc1cc2c(cc1NS(=O)(=O)c1ccc(F)cc1)n(C)c(=O)c(=O)n2C	none (no result: GALK inhibitor, USP2a inh, Eya2 phos inh)
Cc1ccc(S(=O)(=O)NC(=O)Nc2cc(C(C)(C)C)on2)cc1	D1 antagonist -37.3
CN(C)CCNC(=O)c1ccc(Cn2c(SCc3ccc(F)cc3)nc3cccnc32)cc1	none (no result: GALK inhibitor, USP2a inh, Eya2 phos inh)
Cc1cccc(-c2nc3c(cnn3-c3ccccc3)c(=O)n2-c2ccc(Cl)cc2)c1	D1 antagonist -35.7 (no result: GALK inhibitor, USP2a inh, Eya2 phos inh)
CCOC(=O)c1cc(C(=O)NN)c(C)nc1C	D1 antagonist -87
Cc1ccc(C(=O)c2c[nH]c(C(=O)NCc3cccnc3)c2)cc1	D1 antagonist -49.4
CCOC(=O)c1c(-c2ccccc2)csc1NC(=O)/C(C#N)=C/c1ccc(O)c(OC)c1	D1 agonist 89
Cc1ccc(C(=O)Oc2oc(-c3ccccc3)nc2C=Nc2ccc(N(C)C)cc2)cc1	none
CCOc1ccc(NC(=O)CN2C(=O)c3ccccc3Sc3ccc(C(=O)OC)cc32)cc1	none (no result: GALK inhibitor, USP2a inh, Eya2 phos inh)
Cc1ccc(Cl)cc1NC(=O)Nc1cccs1	D1 antagonist -62.9, Eya2 phos inh inconclusive
Cc1ccc(-c2nc(SCCOc3ccccc3C)n3[nH]c(=O)cc3n2)cc1	none (no result: GALK inhibitor, USP2a inh, Eya2 phos inh)
